# An excerpt weighted towards active compounds, which were near 4.6% of everything screened.
# Epigenetic derep – Quantitative High-Throughput Screen for Regulators of Epigenetic Control; 280,000 tested, 0.2% active; Potency, µM (series often up to 53.9 µM), without a hit: top-dose GFP activation, actives largely listed as activators; AID 1865, 2009; murine LDR cells, GFP reporter derepression, 30 h; active means well fitted activation curve with a large enough effect; inconclusive means small, poorly fitted or top-dose-only effect; further: potency means the concentration at half of the fitted maximal effect; % of control where 0% means no effect; nearly all actives have a fitted effect of over 60% in size
#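 Derepression of a silenced CMV-GFP reporter in murine LDR cells is scored by enumerating GFP-positive cells with a laser-scanning microplate cytometer after 30 hours of treatment at 37 C.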
# D1 antagonist – Antagonist of Human D 1 Dopamine Receptor: qHTS. D(1A) dopamine receptor (Homo sapiens), P21728. HEK293 TREx D1 cells, calcium flux, dopamine EC80; active compounds read low. activity change, negative = inhibition, % at 10 µM. 360,000 tested, 3.2% active. AID 504652, 2011; in the data active means activity change below about -30%; further: on the % scale 0 is the no-effect control and ±100 the full control effect
# Target sequence (P21728 whole entry, looked up): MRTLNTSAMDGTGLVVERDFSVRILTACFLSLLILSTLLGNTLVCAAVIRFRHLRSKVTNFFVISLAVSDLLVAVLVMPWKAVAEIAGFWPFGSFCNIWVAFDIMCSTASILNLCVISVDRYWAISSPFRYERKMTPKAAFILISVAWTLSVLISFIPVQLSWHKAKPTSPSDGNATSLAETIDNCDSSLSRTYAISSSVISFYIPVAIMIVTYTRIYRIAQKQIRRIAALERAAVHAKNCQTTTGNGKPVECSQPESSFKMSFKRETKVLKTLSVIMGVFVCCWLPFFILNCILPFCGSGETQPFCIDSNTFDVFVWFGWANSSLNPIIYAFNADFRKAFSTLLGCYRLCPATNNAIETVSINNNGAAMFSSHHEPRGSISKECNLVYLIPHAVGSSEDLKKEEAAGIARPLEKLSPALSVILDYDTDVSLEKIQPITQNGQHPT
#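 Calcium flux readout: force-coupled, inducible Hek293 Trex D1 line, cells induced overnight at 30 C with tetracycline, dye-loaded 30–90 min at RT. Antagonism scored against EC80 dopamine challenge given 180 s after compound.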
# TRHR ag – qHTS for Small Molecule Agonists and Allosteric Enhancers of Human TRH Receptor: Primary Screen for Agonists. Thyrotropin-releasing hormone receptor (Homo sapiens), P34981. TRHR cells, calcium flux fluo-8, FDSS agonist mode. activation, % at 2 µM. 360,000 tested, 0.18% active. AID 493084, 2011; further: 0% is about no effect
#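 TRHR-expressing cells, plated overnight in medium with 10% serum, were loaded with fluo-8 calcium dye at room temperature. After a 10 s baseline, library compound was pin-added and calcium release was recorded kinetically (ex 480/em 530) as agonist response.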
# TRHR enhancer – qHTS for Small Molecule Agonists and Allosteric Enhancers of Human TRH Receptor: Primary Screen for Enhancers. Thyrotropin-releasing hormone receptor (Homo sapiens), P34981. TRHR cells, fluo-8 calcium fluorescence, EC20 TRH enhancement. enhancement, % at 2 µM. 360,000 tested, 0.66% active. AID 493056, 2011; in the data active means enhancement above about 30%; further: 0% is about no effect
#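 TRHR-expressing cells loaded with fluo-8 calcium dye were read kinetically (ex 480/em 530) during compound addition, then stimulated with an EC20 of TRH (10 nM final). Enhancement of the Gq-mediated intracellular calcium response was scored.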
# D1 ag – Allosteric Agonists of the Human D1 Dopamine Receptor: qHTS; D(1A) dopamine receptor (Homo sapiens), P21728; 360,000 tested, 1% active; activation, % at 2 µM; HEK293 T-REx D1 cells, calcium flux, agonist mode; further: 0% is about no effect
#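 Inducible HEK293 T-REx D1 cells, force-coupled to calcium signalling, were plated at 4000 cells/well with tetracycline and held overnight at 30 C. After no-wash calcium dye loading, compound-evoked calcium rise over 180 s flagged agonists.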
# D1 PAM – Potentiators of Human D1 Dopamine Receptor: qHTS | D(1A) dopamine receptor (Homo sapiens), P21728 | HEK293 TREx D1 cells, calcium flux, dopamine EC20 potentiation | potentiation, % at 10 µM | 360,000 tested, 0.036% active | AID 504651, 2011; in the data active means potentiation above about 30%; further: 0% is about no effect
# An asterisk follows results filed as active; u = inconclusive; x = not tested or not shown; [ ] = dose if it differs, or a comment. Unless noted, no stated cut-off is given here; in the data, active means activation above about 30%; inactive means the rest.
SMILES,Epigenetic derep,D1 antagonist,TRHR ag,TRHR enhancer,D1 ag,D1 PAM
CC(NCC(O)COC1CCC(C(C)(C)C)CC1)c1ccccc1 (centres undefined),3.4%,0.0,0.9,14.1,111.8*,25.0
O=C(Nc1nnc(Cc2ccc([N+](=O)[O-])cc2)s1)Nc1ccccc1F,3.2%,-1.3,0.3,-3.9,4.4,-2.4
COc1ccc(N2CCN(C(=O)NC3CCCCC3)CC2)cc1,-1.2%,-6.1,-0.7,0.2,6.5,3.6
C#CCOCCOCCOCCNc1nc(N2CCN(C(=O)CCCCCCCCCCNC(=O)[C@H](CCCCN)n3cc(CCO)nn3)CC2)nc(N2CCN(C(=O)CCCCCCCCCCNC(=O)[C@@H]([C@H](C)O)n3cc(C)nn3)CC2)n1,x,14.8,-0.6,-4.1,24.7,9.9
O=C(O)CCCN1C(=O)/C(=C/c2cn(-c3ccccc3)nc2-c2cccs2)SC1=S,-0.1%,-36.6*,1.3,-6.3,50.6*,-5.0
CN(C)CCCN1c2ccccc2CCc2ccccc21,2.2%,-41.3*,0.6,-2.8,17.0,-4.5
O=C(NC1CCCC1)c1cccc2c1C(=O)c1ccc(N3CCCCC3)cc1S2(=O)=O,x,17.1,10.4,8.6,5.6,-3.8
Cc1ccc(NS(=O)(=O)c2ccc(C(=O)NCc3ccncc3)cc2)cc1,x,13.1,4.3,9.8,26.5,7.7
CCCc1nnc2n1N=C(c1ccc(OC)c(OC)c1)CS2,0.0%,7.6,-0.8,33.7*,-1.4,5.6
O=S(=O)(c1ccc2ccccc2c1)n1nc(-c2ccco2)nc1NCc1cccc(Cl)c1,-1.6%,-41.6*,0.7,-4.5,11.1,-2.1
OCc1cnc(SCc2ccccc2)n1Cc1ccccc1,-1.9%,2.1,-0.1,-6.7,3.4,-1.8
COC(=O)c1ccc[n+](CC(=O)c2ccc(Br)cc2)c1,0.0%,-35.1*,-0.2,-6.2,5.0,-0.1
O=C(CSc1ccccc1C(=O)O)NC1CCCCCC1,0.0%,-38.7*,0.1,-1.9,2.2,-5.0
CCn1ccc2c(OCC(=O)Nc3ccc(C)c(Cl)c3)cccc2c1=O,1.9%,x,-0.1,2.5,1.4,1.2
COc1ccc(CNC(=O)C2CCN(S(=O)(=O)c3ccc4c(ccn4C)c3)CC2)cc1,-1.1%,-35.5*,-0.6,-0.2,3.8,-3.5
COC(=O)c1cc(=O)n(CCc2ccccc2)c(=Nc2ccc(F)cc2)s1,-0.8%,-16.3,1.6,9.9,0.1,3.9
OCCn1c(-c2ccc(F)cc2)csc1=Nc1ccccc1,0.1%,-30.9*,0.3,0.9,6.0,-7.9
COc1ccccc1NC(=S)N(Cc1ccccc1)Cc1cccs1,0.0%,-54.1*,-0.4,10.7,12.0,-1.9
COc1cc(Cl)c(S(=O)(=O)NCCc2c(C)[nH]c3c(C)cccc23)cc1Cl,-1.1%,28.4,2.7,-10.2,-0.3,-4.8
CCN(CCNc1ccc(Cl)cc1[N+](=O)[O-])C(=O)c1cc([N+](=O)[O-])c(N(C)C)cc1OC,-2.2%,-79.9*,-1.0,-9.2,3.0,-7.3
CCOc1ccccc1N(C)C(=O)NCc1noc2ccccc12,0.1%,-1.4,0.2,8.5,12.3,-6.4
CC(C)C[C@@H](/C=C/S(C)(=O)=O)NC(=O)[C@H](CC(C)C)NC(=O)[C@H](CC(C)C)NC(=O)OCc1ccccc1,6.31µM*,x,x,x,x,x
COC(=O)c1ccc(OC)c(Cn2c(=O)n(-c3cccc(Cl)c3)c(=O)c3c2c2cc(C)ccc2n3C)c1,u,-1.0,0.3,20.4,1.4,0.6
COc1ccc(-c2cc(C(=O)O)c3c(C)nn(-c4ccccn4)c3n2)cc1,-1.1%,-40.1*,-1.0,-1.5,4.2,-5.2
CCc1cccc(NC(=O)C(Cc2ccccc2)NS(=O)(=O)c2ccc3c(c2)oc(=O)n3C)c1 (centres undefined),-1.1%,-11.1,-0.3,15.4,30.7*,-3.3
SMILES,Epigenetic derep,D1 antagonist,TRHR ag,TRHR enhancer,D1 ag,D1 PAM
CCn1c(SCC(=O)N(C)c2ccccc2)nc2c([nH]c3ccccc32)c1=O,x,-37.0*,-1.6,-0.9,1.0,-6.2
COc1cccc2cc(-c3ccccc3)c(=O)oc12,-1.8%,-31.1*,-1.0,2.3,-1.4,-4.0
O=C(Cc1noc2ccccc12)Nc1ccccn1,-2.0%,7.8,-0.2,-1.0,-0.4,-5.1
Cc1ccc(/C=C(\C#N)C(=O)Nc2c(C)cccc2C)s1,-4.2%,-12.1,3.8,-2.3,4.1,8.8
O=C(Cn1c(=O)oc2cc(S(=O)(=O)N3CCCCC3)ccc21)NCc1ccc(Cl)cc1,0.8%,-20.6,-0.2,0.7,12.8,-4.1
Cc1cc(C)c(NC(=O)CCn2c(=O)c3cccn3c3ccccc32)c(C)c1,0.8%,-49.3*,0.2,-4.8,13.3,3.3
Nc1[nH]n2c(=O)cc(-c3ccccc3)nc2c1N=Nc1ccccc1,-0.3%,-37.9*,1.2,-4.3,2.1,-14.9
CNCc1ccccc1Sc1cccc2ccccc12,2.2%,-19.2,0.8,3.8,59.5*,-9.8
Cn1nc(C(=O)OCc2ccc(F)cc2)c2ccccc2c1=O,-0.5%,-14.4,-0.9,-3.8,3.3,-4.8
Cc1ccc2onc(CNC(=O)N3CCN(c4cccc(C)c4C)CC3)c2c1,0.0%,1.4,-0.3,4.8,0.4,-0.1
Nn1c(SCc2cccc(F)c2)nnc1-c1cccnc1,-1.0%,-31.4*,0.9,1.8,1.6,-4.7
CC(C)CN(CC(C)C)C(=O)C1CCCN(S(=O)(=O)c2ccc3c(c2)oc(=O)n3C)C1 (centres undefined),6.7%,-30.9*,-0.9,5.1,0.6,-1.0
N#CC(C#N)=C1C=C2C=C(N3CCCCCC3)CCC2CC1 (centres undefined),u,-68.2*,204.6*,-14.6,382.7*,-16.1
CC1C/C(=C/c2cccn2C)C(=O)/C(=C/c2cccn2C)C1 (centres undefined),11.2µM*,-29.4,82.1*,35.1*,197.9*,6.8
O=C(NCc1ccccc1)C(=O)Nc1nc(-c2ccccc2)cs1,2.2%,-2.7,0.5,3.3,0.5,0.3
CC(=O)N1CCOc2ccc(S(=O)(=O)NCc3ccccc3Cl)cc21,x,-32.1*,-0.3,0.0,0.8,-4.2
CCCC(=O)N(c1ccc2oc(C)c(C(C)=O)c2c1)S(=O)(=O)c1ccc(C)cc1,-1.1%,2.8,-0.3,0.4,1.3,-5.2
COc1ccc(OC)c2sc(N3CCN(C(=O)C(C)(C)C)CC3)nc12,4.6%,x,-0.2,-7.2,-0.5,2.4
CCOc1ccc(-c2cn3c(n2)sc2cc(C(=O)NC(C)C45CC6CC(CC(C6)C4)C5)ccc23)cc1 (centres undefined),0.0%,9.9,-0.1,0.1,-1.1,-6.0

# Assay outcomes: PubChem BioAssay, National Center for Advancing Translational Sciences (NCATS)
